Source: PubChem BioAssay (several laboratories)
Sampled rows, rich in hits. Any-hit rate of the full collection: about 3.2%.
Bim-Mcl-1 = inhibitors of Bim peptide binding to Mcl-1, primary screen, biochemical, bead-based flow cytometry, multiplex; Induced myeloid leukemia cell differentiation protein Mcl-1 (Homo sapiens), Q07820; Bim peptide-Mcl-1 binding; inhibition, % at 10 µM; 0.1% of 190,000 active; AID 1009, 2008; in the data active means inhibition above about 40%;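 further: 0% = no compound tracer wells and 100% = peptide blocker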
Mcl1-Noxa inh = Mcl-1/Noxa binding inhibitors, primary screen, biochemical, TR-FRET, 1536-well | AID 1022, 2008 | 1.5% of 220,000 active | inhibition, % at 21.7 µM | TR-FRET Mcl-1/Noxa peptide binding, 2 h;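 active means compounds that cut the protein-peptide binding signal by more than 50% relative to plate controls in a single-dose test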;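 further: His-tagged Mcl-1 with rhodamine Noxa BH3 peptide and terbium anti-His antibody; 0% = Mcl-1 plus Noxa peptide wells and 100% = peptide-only wells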
p47phox inh = p47phox/p22phox peptide binding inhibitors, primary screen, biochemical, uHTS, NADPH oxidase regulatory subunit; 0.53% of 220,000 active; AID 1274, 2008; fluorescence polarization, 2 h; inhibition, % at 24.7 µM;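 active means inhibition above about 30%, limit read from the data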;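 further: 0% = p47phox with labelled peptide and 100% = labelled peptide alone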
Target sequence (P14598 whole entry, looked up): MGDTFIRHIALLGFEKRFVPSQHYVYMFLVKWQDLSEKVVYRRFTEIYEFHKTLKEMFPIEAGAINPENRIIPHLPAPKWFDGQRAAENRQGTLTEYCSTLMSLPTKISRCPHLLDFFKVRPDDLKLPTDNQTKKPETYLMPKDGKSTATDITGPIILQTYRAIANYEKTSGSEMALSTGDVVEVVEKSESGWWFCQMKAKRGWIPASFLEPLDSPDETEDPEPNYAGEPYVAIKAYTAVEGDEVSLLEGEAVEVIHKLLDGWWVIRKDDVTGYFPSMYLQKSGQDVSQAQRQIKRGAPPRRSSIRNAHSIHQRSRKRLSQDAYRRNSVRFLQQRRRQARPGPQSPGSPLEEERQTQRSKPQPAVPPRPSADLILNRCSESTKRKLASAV
Mcl1-Bid inh = Mcl-1/Bid binding inhibitors, primary screen, biochemical, TR-FRET, 1536-well | Induced myeloid leukemia cell differentiation protein Mcl-1 (Homo sapiens), Q07820 | TR-FRET Mcl-1/Bid-Dy647 peptide binding | inhibition, % at 21.7 µM | 0.97% of 220,000 active | AID 1021, 2008;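 active means compounds that cut the binding signal by more than half at the single screening dose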;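 further: His-tagged Mcl-1 with europium anti-His antibody binding Bid BH3 peptide; 0% = Mcl-1 plus peptide wells and 100% = peptide-only wells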
14-3-3 Bad inh = inhibitors of 14-3-3 zeta/Bad binding, primary screen, biochemical, TR-FRET, bovine 14-3-3 zeta; 14-3-3 protein zeta/delta (Bos taurus), P63103; TR-FRET 14-3-3zeta/Dy647-pBad peptide displacement, 1 h; inhibition, % at 21.7 µM; 0.71% of 220,000 active; AID 781, 2007;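 active means inhibition above about 70%, limit read from the data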;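 further: 0% = full 14-3-3 plus peptide FRET controls and 100% = background without 14-3-3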
Target sequence (P63103 whole entry, looked up): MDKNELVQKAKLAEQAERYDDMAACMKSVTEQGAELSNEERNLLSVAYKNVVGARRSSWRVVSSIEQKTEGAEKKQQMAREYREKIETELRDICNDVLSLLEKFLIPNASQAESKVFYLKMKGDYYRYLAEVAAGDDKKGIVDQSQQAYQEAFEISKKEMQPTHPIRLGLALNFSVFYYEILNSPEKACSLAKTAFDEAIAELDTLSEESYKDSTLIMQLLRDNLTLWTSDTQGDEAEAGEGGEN
* marks the source's active call; other numbers are inactive results; x = no result shown; [ ] = another dose, or the depositor's remark.

SMILES	Bim-Mcl-1	Mcl1-Noxa inh	p47phox inh	Mcl1-Bid inh	14-3-3 Bad inh
COc1cc(C)c(CNc2ccc(OC)c(OC)c2)cc1C	0.0	29.5	17.1	-11.1	80.1*
COCCn1nnnc1CN1CCN2CCCC2C1 (centres undefined)	-1.0	23.6	18.8	13.5	85.7*
O=C(CSc1nnc(SCc2cccc3ccccc23)s1)N=Nc1c(O)[nH]c2ccccc12	-12.0	60.2*	32.4*	78.7*	49.2
O=C(CCS(=O)(=O)c1ccc(Br)cc1)Nc1ccc(Br)cc1F	0.0	-4.3	-6.2	-7.8	9.9
Cc1ccccc1N=CC=C1OC(C)(C)C(C)(C)O1	-6.0	17.1	-5.4	-31.9	25.1
CC1CCC(C(C)C)C(OC(=O)C[n+]2cc(-c3ccc(Cl)cc3)n3c2CCC3)C1 (centres undefined)	x	36.1	-3.2	92.1*	-3.4
O=C(CSc1nc2ccsc2c(=O)n1Cc1ccccc1)NCC1CCCO1 (centres undefined)	-5.0	-0.3	-1.8	-17.5	-5.4
c1ccc2c(CSc3nnc(-c4ccncc4)o3)cccc2c1	-1.0	8.8	-9.6	-0.5	78.0*
O=C(COc1ccc2ccccc2c1)NNC(=O)c1ccc([N+](=O)[O-])cc1	-3.0	82.4*	-15.4	12.4	-3.2
O=C(NN=C1CCCCCCCCCCC1)c1cccc(S(=O)(=O)N2CCOCC2)c1	-1.0	12.9	-2.5	-1.7	-1.9
CCN=C(Nc1ccc2c(c1)OCO2)SC1CC(=O)N(c2ccccc2F)C1=O (centres undefined)	-2.0	-2.4	42.2*	-9.0	-7.7
COc1ccccc1-n1c(SCc2cc(=O)oc3cc(O)ccc23)nc2ccccc2c1=O	-1.0	66.6*	-37.6	-70.6	-25.1
O=C(NCCc1cccc(Cl)c1)c1cccs1	-1.0	7.9	-10.5	-4.1	-10.3
CCOc1ccccc1N1CCN(Cc2cccc(OC)c2O)CC1	-9.0	33.9	0.8	10.8	73.5*
COc1ccc(C)cc1N(C(=O)COc1cccc(F)c1)c1nc2ccccc2s1	-2.0	11.3	-22.8	-26.0	-8.4
CCOC(=O)N/N=C(\C)c1ccccc1OC(F)F	0.0	20.2	-1.0	8.3	-8.6
C=CCCC(=O)Nc1nc(C)c(-c2csc(Nc3cc(OC)ccc3OC)n2)s1	-1.0	28.9	-2.8	-1.5	54.8
COc1ccc(OCCCC(=O)Nc2cc([N+](=O)[O-])ccc2C)cc1	-1.0	-4.4	-0.2	-31.9	1.0
Cc1cc2nc3c(=O)[nH]c(=O)[nH]c3nc2c([N+](=O)[O-])c1N	14.0	71.4*	-147.8	-45.6	73.2*
O=C(O)c1ccccc1NS(=O)(=O)c1ccc(NNC(=S)Nc2ccc(OC(F)F)cc2)c([N+](=O)[O-])c1	-2.0	112.1*	15.3	94.7*	15.1
O=S(=O)(Nc1cccc(-c2cn3cccnc3n2)c1)c1ccc(Cl)cc1	-20.0	16.0	-1.7	-43.5	9.2
Cc1ccc(-c2ccc(/C=C(\C#N)C(=O)Nc3cc(C)nn3-c3ccccc3)o2)cc1	-3.0	x	-7.7	64.0*	35.0
COc1ccc(O)c(-c2cn[nH]c2-c2cccs2)c1	-1.0	54.7*	-7.2	-15.9	-0.1
CC(C)(C)c1ccc(-c2nnc(SCC(=O)NC3CCS(=O)(=O)C3)n2N)cc1 (centres undefined)	0.0	-3.3	-9.8	-36.9	-14.3
CC(C)(C)c1nnc2cccc(Cl)n12	-2.0	1.8	-5.6	-8.2	-15.3
SMILES	Bim-Mcl-1	Mcl1-Noxa inh	p47phox inh	Mcl1-Bid inh	14-3-3 Bad inh
CC1=NN(c2nc(-c3ccc(C)cc3)cs2)C(=O)C1N=Nc1ccccc1O (centres undefined)	11.0	-32.5	-31.2	-150.0	-13.0
CCC(C)C(=O)Nc1nnc(SCC(=O)Nc2ccc(F)cc2)s1 (centres undefined)	-2.0	1.3	-1.1	-10.4	34.2
O=C(Cn1cnc2cc([N+](=O)[O-])ccc2c1=O)Nc1cccc(S(=O)(=O)N2CCOCC2)c1	-2.0	52.8*	-2.5	-6.0	-7.4
C#CCOCCOCCOCCNc1nc(N2CCN(C(=O)[C@H](Cc3ccc(O)cc3)n3cc([C@@H](N)C(C)CC)nn3)CC2)nc(N2CCN(C(=O)[C@H](Cc3cc4ccccc4[nH]3)n3cc([C@@H](N)C(C)CC)nn3)CC2)n1 (some centres undefined)	-2.0	43.6	x	68.8*	41.2
C=CCN(c1ccccc1C(=O)O)S(=O)(=O)/C=C/c1ccccc1	-2.0	21.1	-5.2	1.8	-18.6
Cc1csc2ncnc(N3CCN(C(=S)Nc4ccc(F)cc4F)CC3)c12	x	10.8	-5.4	89.7*	1.7
OC[C@@H](O)C1OC2NC(=S)OC2C1O (some centres undefined)	-1.0	23.3	4.6	-11.8	-4.1
O=C(NC1CCCCC1)C(c1ccc2ncccc2c1)N(Cc1ccccc1)C(=O)c1ccc2c(c1)OCCO2 (centres undefined)	0.0	61.4*	3.1	85.9*	-6.6
Cc1cc2nc(C3CCCN(C(=O)NCc4ccccc4)C3)[nH]c2cc1C (centres undefined)	2.0	28.8	-8.8	9.2	75.5*
CCOc1ccc(N2C(=O)/C(=C\c3ccc(O)c(OC)c3)S(=O)(=O)C2c2cccc([N+](=O)[O-])c2)cc1 (centres undefined)	2.0	71.5*	-99.3	33.7	45.3
COc1ccc(NC(=O)NC2CCCCC2C)cc1 (centres undefined)	0.0	19.8	7.0	-10.8	0.6
Cc1ccc(NC(=S)NNC(=O)c2cccc([N+](=O)[O-])c2)cc1Cl	x	-86.4	-5.1	-82.9	-9.8
Cc1ccccc1OCCNC(=O)CNC(=O)c1ccccc1O	-4.0	x	-4.2	81.5*	6.0
Clc1cccc(Cl)c1CNc1ccc(N2CCCC2)cc1	16.0	67.0*	-10.7	-70.8	25.0
CC(C)NC(=S)N/N=C/c1cc(Br)ccc1O	-6.0	-0.7	9.8	-78.7	-6.5
CN(C)c1ccc(/C=N/NC(=O)CCc2nc3ccccc3[nH]2)cc1	x	-1.9	-5.8	-44.6	-3.5
C=CCNc1nc(-c2ccc(OC)cc2OC)cs1	-4.0	18.6	-8.7	15.2	76.4*
Cc1[nH]n2c(=O)c3c(nc2c1-c1ccc(F)cc1)CCCC3	4.0	4.0	0.7	80.9*	4.0
COC(=O)c1ccc(COc2ccc3c(C)c(C)c(=O)oc3c2C)o1	0.0	11.9	72.2*	-24.4	19.6
Cc1nc(COC(=O)c2cc(O)c3ccccc3c2O)cs1	0.0	104.2*	49.4*	93.8*	56.7
